Results on 17 compounds are retold here after PubChem BioAssay (EPA / NIEHS).

The source made the active and inactive calls. Rule for the calls: active = hit-call score of the fitted dose curve at least 0.9, where 1 is the maximum; inactive = score below 0.9.

Read-out in experiment [1]: Human Leukocyte Antigen - DR isotype (HLADR), HLA-DRA (gene 3122)
The experiment in a line: BSK_CASM3C_HLADR: BioMAP Diversity Plus: CASM3C Assay for Human Leukocyte Antigen - DR isotype (HLADR) Biomarker Activity (AID 2283043).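 Note: cell-surface HLA-DR protein level quantified by ELISA.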 To be noted: primary human coronary artery smooth muscle cells; actives raise or lower the signal.

Read-out in experiment [2]: Macrophage colony-stimulating factor (MCSF), CSF1 (gene 1435)
Nature of the experiment: BSK_CASM3C_MCSF: BioMAP Diversity Plus: CASM3C Assay for Macrophage colony-stimulating factor (MCSF) Biomarker Activity (AID 2283044).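 Note: M-CSF protein amount quantified by ELISA after 24 h exposure.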 To be noted: primary human coronary artery smooth muscle cells; actives raise or lower the signal.

Read-out in experiment [3]: Low-density lipoprotein receptor (LDLR), LDLR (gene 3949)
The experiment in a line: BSK_CASM3C_LDLR: BioMAP Diversity Plus: CASM3C Assay for Low-density lipoprotein receptor (LDLR) Biomarker Activity (AID 2283045).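 Note: LDLR protein level on the cell surface quantified by ELISA.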 To be noted: primary human coronary artery smooth muscle cells; actives raise or lower the signal.

Read-out in experiment [4]: Monocyte Chemoattractant Protein-1 (MCP1), CCL2 (gene 6347)
The experiment in a line: BSK_CASM3C_MCP1: BioMAP Diversity Plus: CASM3C Assay for Monocyte Chemoattractant Protein-1 (MCP1) Biomarker Activity (AID 2283046).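 Note: MCP-1 level quantified by ELISA 24 h after dosing.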 To be noted: primary human coronary artery smooth muscle cells; actives raise or lower the signal.

A short description of experiment [5]: BSK_CASM3C_Proliferation: Cell Proliferation Assessment in the BioMAP Diversity Plus: CASM3C Assay (AID 2283047).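 Note: sulforhodamine B total protein stain as relative cell number at 560 nm; sub-confluent cells exposed 48 h before staining; fitted both ways against DMSO so gain or loss of cell number.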 To be noted: primary human coronary artery smooth muscle cells.
Read-out in experiment [6]: Monokine induced gamma interferon (MIG), CXCL9 (gene 4283)
Nature of the experiment: BSK_CASM3C_MIG: BioMAP Diversity Plus: CASM3C Assay for Monokine induced gamma interferon (MIG) Biomarker Activity (AID 2283048).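 Note: MIG protein level measured by ELISA.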 The note with it: primary human coronary artery smooth muscle cells; actives raise or lower the signal.

Read-out in experiment [7]: serum amyloid A (SAA), SAA1 (gene 6288)
Nature of the experiment: BSK_CASM3C_SAA: BioMAP Diversity Plus: CASM3C Assay for serum amyloid A (SAA) Biomarker Activity (AID 2283049).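 Note: SAA protein level quantified by ELISA.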 To be noted: primary human coronary artery smooth muscle cells; actives raise or lower the signal.

Experiment [8] in a line: BSK_CASM3C_SRB: Viability Assessment in the BioMAP Diversity Plus: CASM3C Assay (AID 2283050).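 Note: total protein by SRB staining as cytotoxicity measure in parallel cultures; cells exposed to compound for 24 h.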 The note with it: primary human coronary artery smooth muscle cells.
Read-out in experiment [9]: Thrombomodulin, THBD (gene 7056)
The experiment in a line: BSK_CASM3C_Thrombomodulin: BioMAP Diversity Plus: CASM3C Assay for Thrombomodulin Biomarker Activity (AID 2283051).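 Note: thrombomodulin protein level measured by ELISA 24 h after dosing.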 The note with it: primary human coronary artery smooth muscle cells; actives raise or lower the signal.

Read-out in experiment [10]: Tissue Factor, F3 (gene 2152)
Nature of the experiment: BSK_CASM3C_TissueFactor: BioMAP Diversity Plus: CASM3C Assay for Tissue Factor Biomarker Activity (AID 2283052).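 Note: cell surface tissue factor protein level read by ELISA.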 The note with it: primary human coronary artery smooth muscle cells; actives raise or lower the signal.

Broadly, the AC50 is the midpoint of the concentration-response curve, whichever way the signal moves. In the case of `CC(C)N(C(=O)CCl)c1ccccc1`, the AC50 in [1] was 6.14 µM (active); in [2], 13.3 µM (active); in experiment [3], 5.57 µM (active); in experiment [4], 6.89 µM (active); in experiment [5], 6.4 µM (active); in experiment [6] it was 12.4 µM (active). Also, the AC50 in experiment [7] is 4.5 µM (active); in experiment [8], 6.28 µM (active); in experiment [9] it was 2.75 µM (active); in [10], 20 µM (active).
Regarding `[Cl][Sn]([c]1ccccc1)([c]1ccccc1)[c]1ccccc1`, the AC50 is 0.261 µM (active) in experiment [1]; 0.718 µM (active) in [2]; 0.343 µM (active) in experiment [3]; 0.599 µM (active) in experiment [4]; 0.134 µM (active) in experiment [5]; 0.524 µM (active) in experiment [6]. In addition, the AC50 in experiment [7] is 0.522 µM (active); in [8] it was 0.688 µM (active); in experiment [9] it was 1.07 µM (active); in experiment [10], 1.37 µM (active).
For the compound `N#CCCC(Br)(C#N)CBr` (centres undefined), the AC50 was 8.75 µM (active) in experiment [1]; 20 µM (active) in experiment [2]; 12.2 µM (active) in experiment [3]; 20 µM (active) in experiment [4]; 3.93 µM (active) in experiment [5]; 33.8 µM (active) in experiment [6]. Moreover, the concentration at half-maximal activity (AC50) was 11.8 µM (active) in experiment [7], 20 µM (active) in [8], 20 µM (active) in [9] and 12.7 µM (active) in experiment [10].
Consider `N#Cc1cccnc1`, for which the outcome in [1], in [2], in experiment [3], in experiment [4], in [5] and in [6] was inactive. For the same compound, the result in [7], in [8], in experiment [9] and in experiment [10] was inactive.
As for `CCCCCCCCCCCCN(C)C`, the result in [1], in experiment [2], in experiment [4], in [5], in experiment [6] and in experiment [7] was inactive. In addition, the outcome in experiment [8], in experiment [9] and in [10] was inactive. The AC50 in experiment [3] is 26.7 µM (active).
`O=S(=O)(C(Cl)(Cl)Cl)C(Cl)(Cl)Cl`: the AC50 in experiment [1] was 1.31 µM (active); in experiment [2], 2.2 µM (active); in experiment [4], 2.28 µM (active); in [5], 0.528 µM (active); in [6] it was 3.13 µM (active); in [7] it was 0.877 µM (active). Besides, the AC50 in experiment [8] is 1.54 µM (active); in experiment [10], 1.85 µM (active). The outcome in experiment [3] and in experiment [9] was inactive.
With `O=S(=O)(c1ccc(Cl)cc1)c1cc(Cl)c(Cl)cc1Cl`, the outcome in experiment [1], in experiment [2], in experiment [3], in experiment [4], in experiment [5] and in experiment [6] was inactive. The outcome in [7], in experiment [8] and in experiment [10] was inactive. Besides, the AC50 in experiment [9] was 8.36 µM (active).
For the compound `Cc1ccc2nc3sc(=O)sc3nc2c1`, the outcome in experiment [1], in experiment [2], in [3], in [4], in experiment [5] and in experiment [6] was inactive. In addition, the outcome in experiment [7], in experiment [8], in [9] and in [10] was inactive.
With `OC(Cc1ccccc1Cl)(Cn1cncn1)C1(Cl)CC1` (centres undefined), the outcome in experiment [1], in [2], in experiment [3], in experiment [4], in experiment [5] and in experiment [6] was inactive. Also, the outcome in experiment [7], in experiment [8], in experiment [9] and in experiment [10] was inactive.
On to `NC(=O)CCl`, for which, in [1], the concentration at half-maximal activity (AC50) is 20 µM (active). The result in experiment [2], in experiment [3], in [4], in [5], in experiment [6] and in experiment [7] was inactive. Moreover, the result in experiment [8], in [9] and in [10] was inactive.
As for `CCCCCCCCCCCCc1cccc(S(=O)(=O)O)c1`, the result in experiment [1], in experiment [2], in experiment [3], in [4], in [5] and in experiment [6] was inactive. The result in [7], in experiment [8], in experiment [9] and in [10] was inactive.
Regarding `CCOP(=O)(OCC)SCCSCC`, the result in [1], in experiment [2], in experiment [3], in [4], in [5] and in experiment [6] was inactive. Further, the result in [7], in experiment [8], in experiment [9] and in experiment [10] was inactive.
Regarding `Cc1c([N+](=O)[O-])c(C)c([N+](=O)[O-])c(C(C)(C)C)c1[N+](=O)[O-]`, the result in experiment [1], in [2], in [3], in experiment [4], in experiment [5] and in experiment [6] was inactive. For the same compound, the result in experiment [7], in experiment [8], in experiment [9] and in experiment [10] was inactive.
As to `O=C1C=CC(=O)c2ccccc21`, the AC50 is 2.45 µM (active) in experiment [1]; 5.16 µM (active) in experiment [2]; 10.8 µM (active) in [3]; 8.9 µM (active) in [4]; 0.474 µM (active) in [5]; 30.1 µM (active) in [6]. Further, the AC50 in experiment [7] is 3.37 µM (active); in experiment [8] it was 8.33 µM (active); in [9], 34.1 µM (active); in experiment [10] it was 6.75 µM (active).
Turning to `Oc1cc(Cl)c(Cl)cc1Cl`, the outcome in experiment [1], in experiment [2], in [3], in experiment [4], in experiment [6] and in experiment [7] was inactive. Besides, the result in experiment [8] and in experiment [10] was inactive. Besides, in experiment [5], the AC50 was 30.8 µM (active).
As for `O=C(O)C1(c2ccc3c(c2)OC[C@H](Cc2ccc(-c4ccccc4)cc2)[C@H]3O)CCCC1`, the AC50 is 25 µM (active) in experiment [1] and 33.3 µM (active) in experiment [5]. Moreover, the result in experiment [2], in experiment [3], in experiment [4], in experiment [6], in experiment [7] and in experiment [8] was inactive. Besides, the result in experiment [9] and in experiment [10] was inactive.
In the case of `Clc1cccc(Cl)c1`, the outcome in experiment [1], in experiment [2], in experiment [3], in experiment [4], in experiment [5] and in experiment [6] was inactive. For the same compound, the result in experiment [7], in experiment [8], in experiment [9] and in [10] was inactive.
